# From PubChem BioAssay
# Tau fluor cs – counter-screen for tau fibril formation inhibitors | tau K18 P301L Alexa594 fluorescence, heparin fibrillization | Potency, µM (titrated, usually from 57.7 µM), for inactives: at the top dose activity change, negative = decrease | hit rate 0.93% among 280,000; further: nearly all actives have a fitted effect of over 55% in size
#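 Human tau K18 P301L (15 uM unlabeled, 0.24 uM Alexa 594-labeled) in 100 mM sodium acetate pH 7 with 20 uM heparin, 6 hr at 37 C. ThT 30 uM added, 1 hr ambient; Alexa 594 FP and total fluorescence read at 555/632 nm.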
# TR SRC2 fluor cs – counter-screen for TRb-SRC2 inhibitors: fluorescence interference. TRb/SRC2 Texas Red total fluorescence interference. Potency, µM (highest dose often 106 µM), without a hit: top-dose fluorescence change, negative = quenching. hit rate 0.29% among 280,000. AID 1479; active means well fitted curve in either direction with a large enough effect; inconclusive means small, poorly fitted or top-dose-only effect
#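 Flags fluorescent or light-absorbing compounds by total fluorescence, S + 2P, at 555 nm excitation and 632 nm emission. Mixture: 20 nM Texas Red SRC2 peptide, 0.6 uM human TRb LBD, 1 uM T3, 5% DMSO; compound exposure 5 h at ambient temperature.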
# TRb-SRC2 inh – inhibitors of human thyroid hormone receptor beta-SRC2 interaction; hit rate 0.065% among 280,000; TRbeta-SRC2 peptide binding, fluorescence polarization; receptor liganded with 1 µM T3; AID 1469; Potency, µM (series often up to 106 µM), for the others: at the top dose activity change, negative = inhibition, most hits filed as inhibitors;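 further: plate controls were bound peptide for no effect and peptide without receptor for full effect; nearly all actives have a fitted effect of over 50% in size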
# Target sequence (P10828 whole entry, looked up): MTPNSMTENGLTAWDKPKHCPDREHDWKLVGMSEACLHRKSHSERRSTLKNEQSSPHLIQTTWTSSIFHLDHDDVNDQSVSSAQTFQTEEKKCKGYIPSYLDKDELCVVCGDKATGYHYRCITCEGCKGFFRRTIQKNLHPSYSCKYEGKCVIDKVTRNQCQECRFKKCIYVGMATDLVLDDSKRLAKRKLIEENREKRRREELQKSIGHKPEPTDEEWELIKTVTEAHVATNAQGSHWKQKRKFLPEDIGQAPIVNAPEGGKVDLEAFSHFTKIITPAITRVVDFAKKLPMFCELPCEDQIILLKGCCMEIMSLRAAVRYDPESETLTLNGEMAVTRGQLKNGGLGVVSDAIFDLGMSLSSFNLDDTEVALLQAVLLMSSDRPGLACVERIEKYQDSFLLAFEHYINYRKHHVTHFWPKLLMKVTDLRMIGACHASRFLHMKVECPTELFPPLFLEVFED
#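 Human TRb LBD (0.6 uM) plus Texas Red-labeled SRC2 peptide (20 nM), 1uM T3, 5% DMSO, 5 hr at ambient temperature. Decreased polarization (555/632 nm) flags inhibition; data normalized to free and bound peptide controls.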
# RGS12 GoLoco inh – inhibitors of human Gai1-RGS12 GoLoco interaction (red fluorophore); Potency, µM (top dose mostly 61.6 µM), for inactives: at the highest dose activity, negative = inhibition, hits mostly inhibitors; AID 880; Gai1:RGS12 GoLoco peptide FP, rhodamine, 10 min; hit rate 0.44% among 230,000; P63096; active means well fitted inhibition curve with a large enough effect, not every such curve was filed as active; inactive means no such curve, though single readings can be large or run the other way; further: nearly all actives have a fitted effect of over 30% in size
# Tau fibril ThT – inhibitors of human tau fibril formation, thioflavin T binding. hit rate 2.1% among 270,000. recombinant tau K18 P301L, heparin-induced fibrillization, ThT fluorescence. Potency, µM (highest dose often 57.4 µM), without a hit: at the top dose activity, negative = inhibition, usual class: inhibitors. AID 1460; further: nearly all actives have a fitted effect of over 55% in size
#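 Using a mix of unlabeled (15 uM) and Alexa 594-labeled (0.24 uM) tau K18 P301L, heparin-triggered fibrillization over 6 hr at 37 C was scored by ThT fluorescence.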
# Tau FP inhib – tau fibrillization inhibition (FP) | P10636 | K18 P301L tau heparin fibrillization, Alexa594 FP, 6 h | Potency, µM (titrated, usually from 57.7 µM), inactives show top-dose activity, negative = inhibition, usual class: inhibitors | hit rate 0.39% among 280,000; further: nearly all actives have a fitted effect of over 55% in size
#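 FP of Alexa 594-tau after heparin (20 uM) induction. Substrate: human K18 P301L, 15 uM unlabeled, 0.24 uM labeled. Buffer 100 mM sodium acetate pH 7. 6 hr, 37 C.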
# Active calls of the source: *; u = inconclusive; x = no result shown; [ ] = dose if it differs, or a comment. An excerpt weighted towards active compounds, which were near 3.2% of everything screened. Unless noted, the call rests on the fitted dose curve; in most records, active means well fitted curve in the direction sought with a large enough effect; inconclusive means small, poorly fitted or top-dose-only effect, or another doubt; inactive means no such curve, though single readings can be large; an effect the other way counts as inactive or inconclusive. Unless noted, on the % scale 0 is the no-effect control and ±100 the full control effect; potency means the concentration at half of the fitted maximal effect.
SMILES,Tau fluor cs,TR SRC2 fluor cs,TRb-SRC2 inh,RGS12 GoLoco inh,Tau fibril ThT,Tau FP inhib
O=C(COC(=O)c1ccc(O)cc1)Nc1cccc(S(=O)(=O)NC2=NCCCCC2)c1,-18%,3%,3%,2%,-9%,-11%
CCOC(=O)c1cccc(-n2nnc3c(sc4nc(C)c(Br)c(C)c43)c2=O)c1,0%,-2%,-1%,x,-3%,-2%
C=C(C)C(=O)OCCCCCCCCCCCCCCCC,x,-2%[201 µM],-3%[201 µM],x,x,x
NC(CSS(=O)(=O)O)=NCCC12CC3CC(CC(O)(C3)C1)C2,-12%,-1%,-24%,-17%,3.5µM*,u
CCS(=O)(=O)c1ccc2oc(Nc3cc(C)cc(C)c3)nc2c1,u,0%,-2%,15%,-11%,0%
Cc1ccccc1NS(=O)(=O)c1ccc2[nH]cc(C(=O)NCCc3ccccc3)c(=O)c2c1,u,-1%,1%,x,8%,11µM*
O=C(O)c1cccc(OCCO)c1,x,x,x,-10%[14.2 µM],x,x
CCCCOc1ccccc1C(=O)Nc1nonc1-c1ccccc1,-8%,-1%,2%,x,-8%,11%
COc1ccc(Nc2cc(C(=O)NCCCN(C)Cc3ccccc3)c3ccccc3n2)cc1OC,28µM*[quencher],-3%,1%,x,u,u
CC(C)N1CC=C2C(C#N)=C(N)C(C#N)(C#N)[C@H](c3ccoc3)[C@H]2C1,-25%,11%,-29%,-42%,20µM*,u
O=C(CSc1nc(-c2cccc(Cl)c2)nc2cc(=O)[nH]n12)Nc1ccccc1,-12%,0%,4%,x,-1%,-6%
CC(=O)N1c2ccc(S(=O)(=O)Nc3ccc(C)c(Cl)c3)cc2CC1C (configuration not stated),-23%,16µM*[quencher],-15%,x,-6%,-4%
COc1cccc(NC(=O)C2CCN(S(=O)(=O)c3ccc4[nH]c5c(c4c3)CCCCC5)CC2)c1,6.3µM*[quencher],0%,0%,x,3%,-14%
O=C(Nc1cccc(S(=O)(=O)N2CCOCC2)c1)c1cn(-c2ccccc2)nc1-c1ccccc1,u,0%,1%,7%,6%,25µM*
C/C(CCN1CCCCc2nc(C)c(C)cc21)=N\OC[C@@H](O)COCc1ccco1,-11%[11.6 µM],-1%[11.2 µM],3%[11.2 µM],x,-4%[11.5 µM],-5%[11.6 µM]
CCOC(=O)C1=C(c2ccccc2)N=c2s/c(=C\c3ccc(O)cc3)c(=O)n2C1c1cccs1 (configuration not stated),8.9µM*[quencher],0%,9%,215%,u,32µM*
Cc1c(Cl)cccc1NC(=S)N1CCCN(Cc2ccccc2F)C1,u,0%,-4%,9%,-2%,-9%
COc1cccc(/C=N/c2oc(-c3ccccc3)cc2C#N)c1O,-27%,-3%,-12%,16%,14µM*,1%
COc1ccc(C2C=C3CNS(=O)(=O)C3CC2OC(=O)c2ccc(C(F)(F)F)cc2)cc1 (configuration not stated),x,-2%,0%,x,x,x
CCCn1c(=N)n(CC(=O)OCC)c2ccccc21,6%,-6%,6%,4%,12%,-4%
CCC(=O)N1CCc2cc(Br)cc(S(=O)(=O)N3CCCC(C(=O)N(C)c4ccc(Br)cc4)C3)c21 (configuration not stated),-3%,178µM*[quencher],-4%,x,-11%,14%
COc1ccc2c(CNCCc3cccs3)c(C(=O)O)n(Cc3ccccc3)c2c1,-6%,0%,2%,x,0%,3%
Clc1cccc(Nc2nc(-c3ccncc3)nc3ccccc23)c1,-22%,-1%,-1%,4%,-8%,-11%
CCS(=O)(=O)c1ccc2oc(Nc3ccc(C(C)C)cc3)nc2c1,u,-10%,0%,-14%,40µM*,u
COc1nc(-c2cccc([N+](=O)[O-])c2)nc2ccccc12,-22%,1%,-4%,2%,-12%,-14%
Cc1ccc(N(CC(=O)Nc2cccc(F)c2)S(=O)(=O)c2cccs2)cc1,-22%,0%,-2%,x,u,u
O=C(/C=C/NNC(=O)c1ccc(Cl)cc1)c1ccccc1,-13%,0%,3%,4%,22µM*,-1%
